# Laboratory results as given in the supplement of paper PMC4466140.
# How the values were obtained:
# Test in all cases: SPOT peptide array binding signal intensity (averaged, normalized) (arbitrary units (background-subtracted, floor 0; scale differs between SH3 domains)); higher = stronger binding of the SH3 domain to the peptide
# AgAbp1 = biological target: AgAbp1
# How it was run: (§1)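 GST-fused SH3 domains from four yeast species were expressed in E. coli BL21(DE3), purified on glutathione Sepharose and incubated at 10 μg/ml overnight at 4°C in TBS-based blocking buffer on cellulose membranes carrying synthetic 15-mer peptides, with cysteines replaced by serines. Bound protein was detected with anti-GST antibody, an HRP anti-mouse secondary and luminol, then imaged and quantified with Genespotter. Binding signal is the normalized, background-subtracted spot intensity averaged over replicates, in arbitrary units that differ between domains.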
# AgBbc1 = biological target: AgBbc1
# How it was run: as §1
# AgBem1-D1 = biological target: AgBem1-D1
# How it was run: as §1
# AgBzz1-D1 = biological target: AgBzz1-D1
# How it was run: as §1
# AgBzz1-D2 = biological target: AgBzz1-D2
# How it was run: as §1
# AgCyk3 = biological target: AgCyk3
# How it was run: as §1
# AgFus1 = biological target: AgFus1
# How it was run: as §1
# AgHof1 = biological target: AgHof1
# How it was run: as §1
# AgHse1 = biological target: AgHse1
# How it was run: as §1
# AgLsb1 = biological target: AgLsb1
# How it was run: as §1
# AgLsb4 = biological target: AgLsb4
# How it was run: as §1
# AgMyo5 = biological target: AgMyo5
# How it was run: as §1
# AgNbp2 = biological target: AgNbp2
# How it was run: as §1
# AgRvs167 = biological target: AgRvs167
# How it was run: as §1
# AgSho1 = biological target: AgSho1
# How it was run: as §1
# AgSla1-D1-D2 = biological target: AgSla1-D1-D2
# How it was run: as §1
# AgSla1-D3 = biological target: AgSla1-D3
# How it was run: as §1
# CaAbp1-D1 = biological target: CaAbp1-D1
# How it was run: as §1
# CaAbp1-D2 = biological target: CaAbp1-D2
# How it was run: as §1
# CaBbc1 = biological target: CaBbc1
# How it was run: as §1
# CaBem1-D1 = biological target: CaBem1-D1
# How it was run: as §1
# CaBzz1-D1 = biological target: CaBzz1-D1
# How it was run: as §1
# CaBzz1-D2 = biological target: CaBzz1-D2
# How it was run: as §1
# CaCyk3 = biological target: CaCyk3
# How it was run: as §1
# CaFus1 = biological target: CaFus1
# How it was run: as §1
# CaHof1 = biological target: CaHof1
# How it was run: as §1
# CaHse1 = biological target: CaHse1
# How it was run: as §1
# CaLsb1 = biological target: CaLsb1
# How it was run: as §1
# CaLsb4 = biological target: CaLsb4
# How it was run: as §1
# CaMyo5 = biological target: CaMyo5
# How it was run: as §1
# CaNbp2 = biological target: CaNbp2
# How it was run: as §1
# CaRvs167 = biological target: CaRvs167
# How it was run: as §1
# CaRvs167-3 = biological target: CaRvs167-3
# How it was run: as §1
# CaSho1 = biological target: CaSho1
# How it was run: as §1
# CaSla1-D1-D2 = biological target: CaSla1-D1-D2
# How it was run: as §1
# CaSla1-D3 = biological target: CaSla1-D3
# How it was run: as §1
# ScAbp1 = biological target: ScAbp1
# How it was run: as §1
# ScBbc1 = biological target: ScBbc1
# How it was run: as §1
# ScBem1-D1 = biological target: ScBem1-D1
# How it was run: as §1
# ScBzz1-D1 = biological target: ScBzz1-D1
# How it was run: as §1
# ScBzz1-D2 = biological target: ScBzz1-D2
# How it was run: as §1
# ScCyk3 = biological target: ScCyk3
# How it was run: as §1
# ScFus1 = biological target: ScFus1
# How it was run: as §1
# ScHof1 = biological target: ScHof1
# How it was run: as §1
# ScHse1 = biological target: ScHse1
# How it was run: as §1
# ScLsb1 = biological target: ScLsb1
# How it was run: as §1
# ScLsb2 = biological target: ScLsb2
# How it was run: as §1
# ScLsb3 = biological target: ScLsb3
# How it was run: as §1
# ScLsb4 = biological target: ScLsb4
# How it was run: as §1
# ScMyo3 = biological target: ScMyo3
# How it was run: as §1
# ScMyo5 = biological target: ScMyo5
# How it was run: as §1
# ScNbp2 = biological target: ScNbp2
# How it was run: as §1
# ScPex13 = biological target: ScPex13
# How it was run: as §1
# ScRvs167 = biological target: ScRvs167
# How it was run: as §1
# ScSho1 = biological target: ScSho1
# How it was run: as §1
# ScSla1-D1-D2 = biological target: ScSla1-D1-D2
# How it was run: as §1
# ScSla1-D3 = biological target: ScSla1-D3
# How it was run: as §1
# SpAbp1-D1 = biological target: SpAbp1-D1
# How it was run: as §1
# SpBbc1 = biological target: SpBbc1
# How it was run: as §1
# SpBzz1-D1 = biological target: SpBzz1-D1
# How it was run: as §1
# SpBzz1-D2 = biological target: SpBzz1-D2
# How it was run: as §1
# SpCyk3 = biological target: SpCyk3
# How it was run: as §1
# SpHof1 = biological target: SpHof1
# How it was run: as §1
# SpHof1-2 = biological target: SpHof1-2
# How it was run: as §1
# SpHof1-3 = biological target: SpHof1-3
# How it was run: as §1
# SpHse1 = biological target: SpHse1
# How it was run: as §1
# SpLsb1 = biological target: SpLsb1
# How it was run: as §1
# SpLsb4 = biological target: SpLsb4
# How it was run: as §1
# SpMyo1 = biological target: SpMyo1
# How it was run: as §1
# SpNbp2 = biological target: SpNbp2
# How it was run: as §1
# SpPex13 = biological target: SpPex13
# How it was run: as §1
# SpRvs167 = biological target: SpRvs167
# How it was run: as §1
# SpSla1-D1-D2 = biological target: SpSla1-D1-D2
# How it was run: as §1
# SpSla1-D3 = biological target: SpSla1-D3
# How it was run: as §1
binder,measurement,setting,value
LKQRFFLMFPKSIIW,SPOT peptide array binding signal intensity,AgAbp1,4
same,SPOT peptide array binding signal intensity,AgBbc1,6
same,SPOT peptide array binding signal intensity,AgBem1-D1,102
same,SPOT peptide array binding signal intensity,AgBzz1-D1,49.5
same,SPOT peptide array binding signal intensity,AgBzz1-D2,44
same,SPOT peptide array binding signal intensity,AgCyk3,1.5
same,SPOT peptide array binding signal intensity,AgFus1,742
same,SPOT peptide array binding signal intensity,AgHof1,81.5
same,SPOT peptide array binding signal intensity,AgHse1,1020
same,SPOT peptide array binding signal intensity,AgLsb1,0.5
same,SPOT peptide array binding signal intensity,AgLsb4,42.5
same,SPOT peptide array binding signal intensity,AgMyo5,0.5
same,SPOT peptide array binding signal intensity,AgNbp2,146
same,SPOT peptide array binding signal intensity,AgRvs167,3.67
same,SPOT peptide array binding signal intensity,AgSho1,102
same,SPOT peptide array binding signal intensity,AgSla1-D1-D2,141
same,SPOT peptide array binding signal intensity,AgSla1-D3,21
same,SPOT peptide array binding signal intensity,CaAbp1-D1,295
same,SPOT peptide array binding signal intensity,CaAbp1-D2,65.5
same,SPOT peptide array binding signal intensity,CaBbc1,17.8
same,SPOT peptide array binding signal intensity,CaBem1-D1,33.5
same,SPOT peptide array binding signal intensity,CaBzz1-D1,104
same,SPOT peptide array binding signal intensity,CaBzz1-D2,48.5
same,SPOT peptide array binding signal intensity,CaCyk3,5
same,SPOT peptide array binding signal intensity,CaFus1,4200
same,SPOT peptide array binding signal intensity,CaHof1,0.5
same,SPOT peptide array binding signal intensity,CaHse1,121
same,SPOT peptide array binding signal intensity,CaLsb1,1.5
same,SPOT peptide array binding signal intensity,CaLsb4,42
same,SPOT peptide array binding signal intensity,CaMyo5,35
same,SPOT peptide array binding signal intensity,CaNbp2,676
same,SPOT peptide array binding signal intensity,CaRvs167,89.2
same,SPOT peptide array binding signal intensity,CaRvs167-3,520
same,SPOT peptide array binding signal intensity,CaSho1,484
same,SPOT peptide array binding signal intensity,CaSla1-D1-D2,84.5
same,SPOT peptide array binding signal intensity,CaSla1-D3,257
same,SPOT peptide array binding signal intensity,ScAbp1,48
same,SPOT peptide array binding signal intensity,ScBbc1,4.5
same,SPOT peptide array binding signal intensity,ScBem1-D1,69
same,SPOT peptide array binding signal intensity,ScBzz1-D1,42
same,SPOT peptide array binding signal intensity,ScBzz1-D2,150
same,SPOT peptide array binding signal intensity,ScCyk3,124
same,SPOT peptide array binding signal intensity,ScFus1,819
same,SPOT peptide array binding signal intensity,ScHof1,1.5
same,SPOT peptide array binding signal intensity,ScHse1,1580
same,SPOT peptide array binding signal intensity,ScLsb1,1
same,SPOT peptide array binding signal intensity,ScLsb2,≤ 0
same,SPOT peptide array binding signal intensity,ScLsb3,33
same,SPOT peptide array binding signal intensity,ScLsb4,14.5
same,SPOT peptide array binding signal intensity,ScMyo3,≤ 0
same,SPOT peptide array binding signal intensity,ScMyo5,4
same,SPOT peptide array binding signal intensity,ScNbp2,252
same,SPOT peptide array binding signal intensity,ScPex13,15.5
same,SPOT peptide array binding signal intensity,ScRvs167,14.5
same,SPOT peptide array binding signal intensity,ScSho1,1060
same,SPOT peptide array binding signal intensity,ScSla1-D1-D2,91.5
same,SPOT peptide array binding signal intensity,ScSla1-D3,132
same,SPOT peptide array binding signal intensity,SpAbp1-D1,69
same,SPOT peptide array binding signal intensity,SpBbc1,≤ 0
same,SPOT peptide array binding signal intensity,SpBzz1-D1,103
same,SPOT peptide array binding signal intensity,SpBzz1-D2,0.5
same,SPOT peptide array binding signal intensity,SpCyk3,9
same,SPOT peptide array binding signal intensity,SpHof1,236
same,SPOT peptide array binding signal intensity,SpHof1-2,36.5
same,SPOT peptide array binding signal intensity,SpHof1-3,748
same,SPOT peptide array binding signal intensity,SpHse1,972
same,SPOT peptide array binding signal intensity,SpLsb1,≤ 0
same,SPOT peptide array binding signal intensity,SpLsb4,38.5
same,SPOT peptide array binding signal intensity,SpMyo1,3.5
same,SPOT peptide array binding signal intensity,SpNbp2,515
same,SPOT peptide array binding signal intensity,SpPex13,86
same,SPOT peptide array binding signal intensity,SpRvs167,14.3
same,SPOT peptide array binding signal intensity,SpSla1-D1-D2,≤ 0
same,SPOT peptide array binding signal intensity,SpSla1-D3,39
